Measured values taken from the supplement of paper PMC11732987, “Enantioselective OTUD7B fragment discovery through chemoproteomics screening and high-throughput optimisation” (Communications Chemistry, 2025).

Legend:
Assay in all cases: log2 ratio of Biotin-Ahx-Ub-VS probe labelling (fragment/DMSO); higher = less target engagement (more negative = stronger competition), active = hit call of the paper (q ≤ 0.05, log2 ratio ≤ -1)
Settings in all cases: compound concentration: 200 uM; treatment time: 3 h
OTUD6B = target: T1, OTUD6B (UniProt Q8N6M0)
T1 sequence (whole entry): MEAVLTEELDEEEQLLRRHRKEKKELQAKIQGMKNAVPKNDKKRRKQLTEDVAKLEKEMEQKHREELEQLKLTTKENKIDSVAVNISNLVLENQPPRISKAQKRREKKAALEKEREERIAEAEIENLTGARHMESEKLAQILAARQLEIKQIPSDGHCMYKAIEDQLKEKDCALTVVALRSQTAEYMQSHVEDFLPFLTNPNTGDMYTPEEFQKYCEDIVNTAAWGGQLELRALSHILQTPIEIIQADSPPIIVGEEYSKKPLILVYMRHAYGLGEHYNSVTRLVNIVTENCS
Method in brief: (§1)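 HEK293T lysate (495 µg per sample, in Tris/CHAPS/IGEPAL buffer with protease inhibitors) was exposed in triplicate for 3 h to fragment at 200 µM or to vehicle, then to Biotin-Ahx-Ub-VS at 0.5 µM final for 1 h. Labelled DUBs were enriched on NeutrAvidin, digested with LysC and trypsin, and analysed by diaPASEF LC-MS/MS. Spectronaut label-free quantities were normalised to the global median, and values are average log2 ratios of fragment over vehicle from an unpaired t-test. Only proteins with ≥2 unique peptides were used.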

OTUD7B = target: T2, OTUD7B (UniProt Q6GQQ9)
T2 sequence (whole entry): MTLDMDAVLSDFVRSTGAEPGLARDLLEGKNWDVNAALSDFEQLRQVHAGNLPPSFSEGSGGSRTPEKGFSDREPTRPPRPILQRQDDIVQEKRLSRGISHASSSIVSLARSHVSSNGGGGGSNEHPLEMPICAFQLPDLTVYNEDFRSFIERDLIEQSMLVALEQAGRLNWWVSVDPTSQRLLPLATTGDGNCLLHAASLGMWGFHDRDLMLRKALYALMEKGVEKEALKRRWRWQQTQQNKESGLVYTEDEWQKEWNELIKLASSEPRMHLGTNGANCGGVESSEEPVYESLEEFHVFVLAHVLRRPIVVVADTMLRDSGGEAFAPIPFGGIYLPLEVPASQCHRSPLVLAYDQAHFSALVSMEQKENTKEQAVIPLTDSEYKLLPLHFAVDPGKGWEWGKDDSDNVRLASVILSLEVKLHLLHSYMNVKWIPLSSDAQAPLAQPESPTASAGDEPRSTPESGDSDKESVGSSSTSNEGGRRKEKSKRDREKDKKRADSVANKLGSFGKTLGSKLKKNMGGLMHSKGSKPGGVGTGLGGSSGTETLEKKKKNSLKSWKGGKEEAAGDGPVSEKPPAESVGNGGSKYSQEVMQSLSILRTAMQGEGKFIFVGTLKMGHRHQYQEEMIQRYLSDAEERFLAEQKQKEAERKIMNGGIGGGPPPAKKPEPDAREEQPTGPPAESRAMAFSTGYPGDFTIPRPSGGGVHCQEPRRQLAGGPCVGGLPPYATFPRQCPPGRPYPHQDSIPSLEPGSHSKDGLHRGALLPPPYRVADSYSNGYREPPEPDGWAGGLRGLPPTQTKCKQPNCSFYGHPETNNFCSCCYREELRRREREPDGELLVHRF
Method in brief: as §1

PRPF8 = PRPF8 (UniProt Q6P2Q9)
Method in brief: as §1

PSMD7 = target: T3, PSMD7 (UniProt P51665)
T3 sequence (whole entry): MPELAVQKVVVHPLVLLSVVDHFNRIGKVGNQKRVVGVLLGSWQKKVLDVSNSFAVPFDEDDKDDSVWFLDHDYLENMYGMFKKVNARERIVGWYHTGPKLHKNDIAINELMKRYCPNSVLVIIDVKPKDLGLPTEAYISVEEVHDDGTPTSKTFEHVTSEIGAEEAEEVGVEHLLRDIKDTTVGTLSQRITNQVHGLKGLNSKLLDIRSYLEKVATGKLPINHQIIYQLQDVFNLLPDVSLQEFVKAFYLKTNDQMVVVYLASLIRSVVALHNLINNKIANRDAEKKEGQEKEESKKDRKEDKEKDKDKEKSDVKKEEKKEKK
Method in brief: as §1

UCHL1 = UCHL1 (UniProt P09936)
Method in brief: as §1

UCHL3 = target: T4, UCHL3 (UniProt P15374)
T4 sequence (whole entry): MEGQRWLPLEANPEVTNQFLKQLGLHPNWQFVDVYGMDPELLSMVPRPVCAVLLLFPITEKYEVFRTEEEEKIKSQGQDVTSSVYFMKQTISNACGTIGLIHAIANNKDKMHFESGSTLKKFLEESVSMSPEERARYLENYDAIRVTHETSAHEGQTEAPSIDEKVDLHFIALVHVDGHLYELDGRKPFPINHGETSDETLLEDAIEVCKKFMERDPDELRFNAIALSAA
Method in brief: as §1

UCHL5 = target: T5, UCHL5 (UniProt Q9Y5K5)
T5 sequence (whole entry): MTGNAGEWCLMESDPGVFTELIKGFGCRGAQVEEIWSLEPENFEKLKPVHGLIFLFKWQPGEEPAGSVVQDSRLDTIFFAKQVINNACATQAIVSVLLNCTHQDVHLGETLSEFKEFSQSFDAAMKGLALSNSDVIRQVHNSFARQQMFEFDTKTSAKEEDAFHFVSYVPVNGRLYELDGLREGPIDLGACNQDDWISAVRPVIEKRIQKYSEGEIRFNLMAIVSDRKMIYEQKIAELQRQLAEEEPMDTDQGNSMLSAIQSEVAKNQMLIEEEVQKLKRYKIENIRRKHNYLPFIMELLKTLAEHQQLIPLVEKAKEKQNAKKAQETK
Method in brief: as §1

USP10 = USP10 (UniProt Q14694)
Method in brief: as §1

USP15 = target: T6, USP15 (UniProt Q9Y4E8)
T6 sequence (whole entry): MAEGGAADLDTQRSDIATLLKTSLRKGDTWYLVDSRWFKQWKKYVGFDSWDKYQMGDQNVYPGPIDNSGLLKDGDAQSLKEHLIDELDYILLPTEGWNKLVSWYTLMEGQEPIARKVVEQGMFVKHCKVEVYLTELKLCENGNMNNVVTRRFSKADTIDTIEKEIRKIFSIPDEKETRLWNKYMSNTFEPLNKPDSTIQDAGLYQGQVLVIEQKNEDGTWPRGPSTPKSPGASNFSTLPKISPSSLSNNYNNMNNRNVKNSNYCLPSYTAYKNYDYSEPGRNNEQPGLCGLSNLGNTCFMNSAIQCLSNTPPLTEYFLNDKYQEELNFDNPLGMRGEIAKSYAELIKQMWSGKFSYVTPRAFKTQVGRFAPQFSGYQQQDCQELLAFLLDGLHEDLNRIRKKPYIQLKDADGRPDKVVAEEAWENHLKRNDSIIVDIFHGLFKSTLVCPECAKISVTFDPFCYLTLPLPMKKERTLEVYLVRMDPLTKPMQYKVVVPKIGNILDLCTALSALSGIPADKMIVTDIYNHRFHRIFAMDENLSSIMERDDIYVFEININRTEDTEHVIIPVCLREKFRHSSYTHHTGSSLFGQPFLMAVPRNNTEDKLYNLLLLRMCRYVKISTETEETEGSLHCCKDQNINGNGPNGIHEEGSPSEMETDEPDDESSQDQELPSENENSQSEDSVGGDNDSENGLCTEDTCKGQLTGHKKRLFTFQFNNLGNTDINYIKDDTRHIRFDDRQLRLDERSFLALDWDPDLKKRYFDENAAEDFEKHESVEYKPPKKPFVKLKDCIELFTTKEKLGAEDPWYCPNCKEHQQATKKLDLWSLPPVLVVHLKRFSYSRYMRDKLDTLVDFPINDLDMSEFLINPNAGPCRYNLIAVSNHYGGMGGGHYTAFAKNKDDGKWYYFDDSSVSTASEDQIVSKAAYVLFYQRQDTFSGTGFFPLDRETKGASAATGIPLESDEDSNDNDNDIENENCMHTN
Method in brief: as §1

USP16 = USP16 (UniProt Q9Y5T5)
Method in brief: as §1

Measured: log2 ratio of Biotin-Ahx-Ub-VS probe labelling

Chain of USP10 (Q14694 whole entry): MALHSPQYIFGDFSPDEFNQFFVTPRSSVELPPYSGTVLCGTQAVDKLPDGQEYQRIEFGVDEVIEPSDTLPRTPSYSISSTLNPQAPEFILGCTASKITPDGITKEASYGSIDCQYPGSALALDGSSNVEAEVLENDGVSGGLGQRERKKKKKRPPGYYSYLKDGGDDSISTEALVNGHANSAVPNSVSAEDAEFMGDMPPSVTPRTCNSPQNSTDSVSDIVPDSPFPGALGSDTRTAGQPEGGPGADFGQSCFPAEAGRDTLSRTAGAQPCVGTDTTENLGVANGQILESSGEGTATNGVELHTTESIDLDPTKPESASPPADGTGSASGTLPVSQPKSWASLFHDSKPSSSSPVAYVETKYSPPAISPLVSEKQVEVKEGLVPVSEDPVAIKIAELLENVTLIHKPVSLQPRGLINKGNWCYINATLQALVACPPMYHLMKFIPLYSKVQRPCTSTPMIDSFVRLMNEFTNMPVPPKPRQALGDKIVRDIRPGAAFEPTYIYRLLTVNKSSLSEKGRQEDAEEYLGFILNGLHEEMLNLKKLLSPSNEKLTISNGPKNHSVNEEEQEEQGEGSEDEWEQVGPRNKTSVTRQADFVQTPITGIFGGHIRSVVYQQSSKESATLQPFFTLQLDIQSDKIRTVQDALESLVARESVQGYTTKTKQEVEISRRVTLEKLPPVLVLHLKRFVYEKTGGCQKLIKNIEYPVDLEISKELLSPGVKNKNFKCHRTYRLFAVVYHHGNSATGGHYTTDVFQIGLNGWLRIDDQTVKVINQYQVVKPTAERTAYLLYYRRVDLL
Chain of UCHL1 (P09936 whole entry, looked up): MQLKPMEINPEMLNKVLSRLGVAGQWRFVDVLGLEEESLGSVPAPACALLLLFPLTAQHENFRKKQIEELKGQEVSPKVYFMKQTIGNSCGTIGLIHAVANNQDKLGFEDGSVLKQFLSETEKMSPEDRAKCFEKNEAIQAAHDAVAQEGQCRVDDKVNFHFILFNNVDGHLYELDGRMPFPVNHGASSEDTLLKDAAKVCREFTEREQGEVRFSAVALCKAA
Chain of USP16 (Q9Y5T5 whole entry, looked up): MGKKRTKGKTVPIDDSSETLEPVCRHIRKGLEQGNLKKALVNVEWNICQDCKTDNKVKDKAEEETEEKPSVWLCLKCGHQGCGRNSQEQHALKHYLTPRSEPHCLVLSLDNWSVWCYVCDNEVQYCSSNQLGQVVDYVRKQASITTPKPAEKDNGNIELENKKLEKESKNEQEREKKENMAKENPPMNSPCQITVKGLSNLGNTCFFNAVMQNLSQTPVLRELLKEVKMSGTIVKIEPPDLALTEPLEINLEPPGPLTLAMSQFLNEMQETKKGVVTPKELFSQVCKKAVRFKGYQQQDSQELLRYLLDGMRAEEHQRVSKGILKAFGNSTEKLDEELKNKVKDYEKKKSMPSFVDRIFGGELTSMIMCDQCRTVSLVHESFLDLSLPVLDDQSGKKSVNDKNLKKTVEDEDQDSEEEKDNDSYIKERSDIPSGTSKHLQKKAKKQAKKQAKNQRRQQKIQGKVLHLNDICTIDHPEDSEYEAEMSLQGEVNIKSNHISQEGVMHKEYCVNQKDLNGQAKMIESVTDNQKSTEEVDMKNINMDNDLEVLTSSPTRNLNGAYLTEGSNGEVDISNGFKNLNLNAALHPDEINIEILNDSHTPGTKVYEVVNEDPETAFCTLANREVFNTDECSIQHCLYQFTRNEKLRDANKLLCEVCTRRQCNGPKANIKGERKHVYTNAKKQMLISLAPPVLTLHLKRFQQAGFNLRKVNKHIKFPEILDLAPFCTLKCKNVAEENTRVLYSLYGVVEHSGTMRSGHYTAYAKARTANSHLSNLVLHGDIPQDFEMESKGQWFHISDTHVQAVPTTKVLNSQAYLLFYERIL

CN(C)S(=O)(=O)c1ccccc1CNC(=O)CCl
inactive: OTUD6B -0.265 | OTUD7B -0.0445 | PRPF8 -0.0375 | PSMD7 -0.18 | UCHL3 0.0942 | UCHL5 -0.199 | USP10 -0.156 | USP15 -0.0655 | USP16 0.14
active: UCHL1 -1.18
